Experimental data taken from PubChem BioAssay (NCATS).
Where “and” joins values, the source holds several entries; their conditions need not be identical. Equal values may be shown once. Results filed as inconclusive are left out. Calls of active or inactive are those of the source. Unless noted, calls come from the whole dose curve; as a rule, active = well fitted curve in the direction sought with a large enough effect; inconclusive = small, poorly fitted or top-dose-only effect, or another doubt; inactive = no such curve, though single readings can be large; an effect the other way counts as inactive or inconclusive.

Experiments:
[1] = qHTS assay to identify small molecule inhibitors of chordoma cells - UCH-1 (AID 1259355); note: nearly all actives have a fitted effect of over 55% in size
Procedure, shortened: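 Luminescent ATP read-out (CellTiter-Glo, 30min at room temperature) measured viability of UCH-1 cells exposed for 48hr to test drugs at 15 concentrations, co-dosed with a five-agent combination of auranofin, camptothecin, doxorubicin, rubitecan and topotecan.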

[2] = P-glycoprotein substrates identified in KB-8-5-11 adenocarcinoma cell line, qHTS therapeutic library screen (AID 1346987); note: nearly all actives have a fitted effect of over 65% in size; note: potency is the fitted concentration of half-maximal effect
Procedure, shortened: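 KB-8-5-11: colchicine-selected sub-line of KB-3-1 over-expressing P-gp; assay medium lacked colchicine. 72 h drug exposure at 37 degree C, CellTiter-Glo.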

[3] = NS1 protein of Zika virus - qHTS assay to identify small molecule inhibitors in human HEK 293 cells (AID 1347053); note: series mostly up to about 46 µM; nearly all actives have a fitted effect of over 55% in size
Procedure, shortened: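 HEK 293 cells, seeded 20 h at 37 C, were pretreated with compound 1 h, then infected with ZIKV MR766 (MOI = 0.5) for 24 h. NS1 was read by TR-FRET with two anti-NS1 antibodies, normalized to uninfected and infected wells.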

[4] = qHTS for Inhibitors of the Functional Ribonucleoprotein Complex (vRNP) of Lassa (LASV) Arenavirus: LASV Primary Screen - GLuc reporter signal (AID 1347082; calls by dose curve; tested in HEK293 reporter line; note: nearly all actives have a fitted effect of over 60% in size; note: potency is the fitted concentration of half-maximal effect)
[5] = qHTS for Inhibitors of the Functional Ribonucleoprotein Complex (vRNP) of Lassa (LASV) Arenavirus: Viability assay - alamar blue signal for LASV Primary Screen (AID 1347083; calls by dose curve; tested in HEK293 reporter line; note: nearly all actives have a fitted effect of over 80% in size; note: potency is the fitted concentration of half-maximal effect)
[6] = qHTS for Inhibitors of the Functional Ribonucleoprotein Complex (vRNP) of Lymphocytic Choriomeningitis Arenaviruses (LCMV): Viability assay - alamar blue signal for LCMV Primary Screen (AID 1347085; calls by dose curve; tested in HEK293 reporter line; note: nearly all actives have a fitted effect of over 80% in size; note: potency is the fitted concentration of half-maximal effect)
[7] = molecular target: Nucleoprotein (Lymphocytic choriomeningitis virus (strain Armstrong)) (UniProt P09992); test: qHTS for Inhibitors of the Functional Ribonucleoprotein Complex (vRNP) of Lymphocytic Choriomeningitis Arenaviruses (LCMV): LCMV Primary Screen - GLuc reporter signal (AID 1347086; calls by dose curve; note: nearly all actives have a fitted effect of over 70% in size; note: potency is the fitted concentration of half-maximal effect)
Sequence of Nucleoprotein (Lymphocytic choriomeningitis virus (strain Armstrong)) (P09992 whole entry, looked up): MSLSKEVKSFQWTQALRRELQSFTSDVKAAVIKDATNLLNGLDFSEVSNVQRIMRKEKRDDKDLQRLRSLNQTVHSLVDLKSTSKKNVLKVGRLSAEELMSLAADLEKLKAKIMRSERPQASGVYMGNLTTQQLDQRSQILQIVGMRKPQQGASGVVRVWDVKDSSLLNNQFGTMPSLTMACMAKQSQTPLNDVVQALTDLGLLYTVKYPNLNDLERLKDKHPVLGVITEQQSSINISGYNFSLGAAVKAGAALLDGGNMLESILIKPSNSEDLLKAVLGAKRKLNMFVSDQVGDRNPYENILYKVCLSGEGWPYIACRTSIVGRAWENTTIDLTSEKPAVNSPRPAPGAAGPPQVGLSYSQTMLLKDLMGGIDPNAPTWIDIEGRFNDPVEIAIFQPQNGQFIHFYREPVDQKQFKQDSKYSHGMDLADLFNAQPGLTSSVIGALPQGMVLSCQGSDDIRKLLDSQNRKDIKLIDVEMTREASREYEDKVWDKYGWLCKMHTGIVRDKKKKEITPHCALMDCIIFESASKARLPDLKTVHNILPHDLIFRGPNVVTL

[8] = P-glycoprotein substrates identified in KB-3-1 adenocarcinoma cell line, qHTS therapeutic library screen (AID 1346986); note: nearly all actives have a fitted effect of over 60% in size;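 note: potency is the fitted concentration of half-maximal effect; potency is for cytotoxicity meaning loss of cell viability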
Procedure, shortened: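 KB-3-1 parental cells and P-gp-overexpressing KB-8-5-11 (colchicine omitted during assay) plated at 500 cells/well, dosed in dose-response, incubated 72 h at 37 degree C. CellTiter-Glo luminescence read; KB-8-5-11 also tested with tariquidar.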

[9] = Natriuretic polypeptide receptor (hNpr1) antagonism - Pilot counterscreen GloSensor control cell line (AID 1347045; calls by dose curve; note: potency is the fitted concentration of half-maximal effect)
Procedure, shortened: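 HEK293 cells carrying the GloSensor cGMP sensor (GIP/pGS-40F) were loaded with 2% GloSensor reagent for 2 h, exposed to compounds for 30 min, and then stimulated with 50 uM sodium nitroprusside for 20 min at room temperature.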

[10] = molecular target: Atrial natriuretic peptide receptor 1 (Homo sapiens) (UniProt P16066); test: Natriuretic polypeptide receptor (hNpr1) antagonism - Pilot screen (AID 1347049; calls by dose curve;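 note: agonist-evoked cGMP luminescence read 20 min after hNppA addition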; note: potency is the fitted concentration of half-maximal effect)
Sequence of Atrial natriuretic peptide receptor 1 (Homo sapiens) (P16066 whole entry, looked up): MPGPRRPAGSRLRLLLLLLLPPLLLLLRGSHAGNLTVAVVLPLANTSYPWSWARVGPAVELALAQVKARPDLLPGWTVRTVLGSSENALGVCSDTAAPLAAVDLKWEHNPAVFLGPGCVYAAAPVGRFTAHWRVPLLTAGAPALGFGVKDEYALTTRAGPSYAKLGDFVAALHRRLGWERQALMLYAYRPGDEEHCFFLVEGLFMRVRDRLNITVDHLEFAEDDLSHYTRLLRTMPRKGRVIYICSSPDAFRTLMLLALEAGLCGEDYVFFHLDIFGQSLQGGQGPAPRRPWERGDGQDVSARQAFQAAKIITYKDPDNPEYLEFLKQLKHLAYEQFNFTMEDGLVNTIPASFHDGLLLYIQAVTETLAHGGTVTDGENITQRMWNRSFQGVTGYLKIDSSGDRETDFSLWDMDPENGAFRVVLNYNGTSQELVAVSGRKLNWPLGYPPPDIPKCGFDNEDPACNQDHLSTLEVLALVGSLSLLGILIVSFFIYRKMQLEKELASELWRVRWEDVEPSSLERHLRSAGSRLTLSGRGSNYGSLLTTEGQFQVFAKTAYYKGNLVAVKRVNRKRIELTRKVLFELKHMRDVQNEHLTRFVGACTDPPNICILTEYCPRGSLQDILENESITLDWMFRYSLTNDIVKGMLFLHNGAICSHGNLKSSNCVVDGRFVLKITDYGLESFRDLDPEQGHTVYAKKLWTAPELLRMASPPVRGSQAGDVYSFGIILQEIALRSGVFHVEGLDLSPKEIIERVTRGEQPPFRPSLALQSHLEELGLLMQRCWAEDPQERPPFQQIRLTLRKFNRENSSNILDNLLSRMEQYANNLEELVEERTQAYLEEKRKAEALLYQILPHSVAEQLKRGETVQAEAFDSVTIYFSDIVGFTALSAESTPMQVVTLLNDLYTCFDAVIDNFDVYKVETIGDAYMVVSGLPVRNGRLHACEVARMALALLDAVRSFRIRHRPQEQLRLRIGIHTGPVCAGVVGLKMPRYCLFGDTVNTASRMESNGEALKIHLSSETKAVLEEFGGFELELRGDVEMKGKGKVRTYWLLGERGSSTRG
Procedure, shortened: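 HEK293 cells co-expressing hNpr1 and the GloSensor pGS-40F cGMP luciferase sensor were preloaded with 2% GloSensor reagent for 2 h. Compounds were added for 30 min at room temperature, then cells were stimulated with 0.1 nM hNppA for 20 min before luminescence readout.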

[11] = molecular target: Atrial natriuretic peptide receptor 2 (Homo sapiens) (UniProt P20594); test: Natriuretic polypeptide receptor (hNpr2) antagonism - Pilot subtype selectivity assay (AID 1347050; calls by dose curve; note: potency is the fitted concentration of half-maximal effect)
Sequence of Atrial natriuretic peptide receptor 2 (Homo sapiens) (P20594 whole entry, looked up): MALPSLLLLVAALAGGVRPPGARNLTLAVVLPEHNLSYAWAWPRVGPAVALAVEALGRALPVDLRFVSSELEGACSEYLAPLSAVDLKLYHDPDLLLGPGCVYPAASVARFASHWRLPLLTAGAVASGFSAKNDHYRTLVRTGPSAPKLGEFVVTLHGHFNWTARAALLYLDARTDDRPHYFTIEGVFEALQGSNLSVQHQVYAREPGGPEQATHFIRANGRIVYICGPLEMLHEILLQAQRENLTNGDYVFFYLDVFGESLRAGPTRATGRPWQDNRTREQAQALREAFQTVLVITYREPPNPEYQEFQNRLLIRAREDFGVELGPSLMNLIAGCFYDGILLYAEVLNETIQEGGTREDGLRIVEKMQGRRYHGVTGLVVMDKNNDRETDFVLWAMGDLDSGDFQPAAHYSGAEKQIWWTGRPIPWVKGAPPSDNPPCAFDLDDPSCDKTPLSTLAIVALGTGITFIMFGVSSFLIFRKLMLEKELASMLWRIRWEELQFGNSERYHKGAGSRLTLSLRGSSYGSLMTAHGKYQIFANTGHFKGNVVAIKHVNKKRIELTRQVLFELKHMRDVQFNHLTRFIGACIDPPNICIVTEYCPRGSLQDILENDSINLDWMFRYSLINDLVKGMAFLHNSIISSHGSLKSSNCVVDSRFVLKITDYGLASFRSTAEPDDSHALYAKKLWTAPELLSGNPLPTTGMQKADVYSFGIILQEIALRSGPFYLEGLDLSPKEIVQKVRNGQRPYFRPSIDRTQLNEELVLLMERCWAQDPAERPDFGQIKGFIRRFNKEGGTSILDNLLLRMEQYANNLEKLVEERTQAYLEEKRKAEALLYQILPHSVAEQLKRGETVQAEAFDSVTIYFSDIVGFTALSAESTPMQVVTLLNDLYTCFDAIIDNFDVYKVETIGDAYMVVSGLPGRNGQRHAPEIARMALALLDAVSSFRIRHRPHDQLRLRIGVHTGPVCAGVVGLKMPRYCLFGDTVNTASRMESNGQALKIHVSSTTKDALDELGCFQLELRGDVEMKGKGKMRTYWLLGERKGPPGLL
Procedure, shortened: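 cGMP-sensor HEK293/hNpr2 cells; 2% GloSensor reagent 2 h RT; compounds 30 min; baseline luminescence read; 1 nM hNppC agonist 20 min RT; final luminescence read by CCD camera. Antagonism = reduced post-agonist signal.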

[12] = molecular target: T1, Tyrosine-protein phosphatase non-receptor type substrate 1 (Homo sapiens) + Leukocyte surface antigen CD47 (Homo sapiens) (UniProt P78324+Q08722); test: CD47-SIRPalpha protein protein interaction - LANCE assay qHTS validation (AID 1347057; active = well fitted curve in the direction sought with a large enough effect in the signal ratio, with a control signal flat, not every such curve was filed as active; the % refers to the signal ratio; note: series mostly up to about 38 µM)
T1 sequence (P78324 whole entry, looked up): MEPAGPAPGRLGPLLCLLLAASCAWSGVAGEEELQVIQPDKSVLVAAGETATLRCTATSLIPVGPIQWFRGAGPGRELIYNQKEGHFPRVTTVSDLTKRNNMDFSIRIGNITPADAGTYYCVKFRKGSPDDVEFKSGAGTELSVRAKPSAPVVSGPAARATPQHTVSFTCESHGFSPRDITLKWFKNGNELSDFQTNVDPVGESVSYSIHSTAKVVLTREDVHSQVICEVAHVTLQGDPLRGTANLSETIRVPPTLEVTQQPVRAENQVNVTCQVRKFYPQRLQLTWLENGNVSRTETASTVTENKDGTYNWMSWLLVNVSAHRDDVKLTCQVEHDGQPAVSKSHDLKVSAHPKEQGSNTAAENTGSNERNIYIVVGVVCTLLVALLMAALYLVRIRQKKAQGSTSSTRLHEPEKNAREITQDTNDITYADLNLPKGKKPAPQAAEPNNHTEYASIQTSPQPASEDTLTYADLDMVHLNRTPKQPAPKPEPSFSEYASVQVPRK
T1 sequence (Q08722 whole entry, looked up): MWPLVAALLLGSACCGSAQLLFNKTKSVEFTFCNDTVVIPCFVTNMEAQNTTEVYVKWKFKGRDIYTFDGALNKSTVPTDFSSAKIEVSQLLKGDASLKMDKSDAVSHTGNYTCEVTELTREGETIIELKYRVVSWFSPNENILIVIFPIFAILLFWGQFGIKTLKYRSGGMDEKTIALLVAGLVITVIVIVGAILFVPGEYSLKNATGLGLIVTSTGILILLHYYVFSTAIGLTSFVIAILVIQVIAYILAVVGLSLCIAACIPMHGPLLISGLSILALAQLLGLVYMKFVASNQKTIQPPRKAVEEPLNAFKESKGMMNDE
Procedure, shortened: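 First, His-tagged CD47 and Eu-labelled anti-His antibody met the compound for 30 min; next, site-specifically biotinylated SIRPalpha was added for 30 min; finally streptavidin-APC was added before reading the TR-FRET ratio.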

[13] = molecular target: T1, Tyrosine-protein phosphatase non-receptor type substrate 1 (Homo sapiens) + Leukocyte surface antigen CD47 (Homo sapiens); test: CD47-SIRPalpha protein protein interaction - HTRF assay qHTS validation (AID 1347058; active = well fitted curve in the direction sought with a large enough effect in the signal ratio, not every such curve was filed as active; the % refers to the signal ratio;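 note: recombinant soluble extracellular CD47 with His tag and biotinylated SIRPalpha domains; series mostly up to about 38 µM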)
Procedure, shortened: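 TR-FRET read (Ch1/Ch2 ratio) of soluble extracellular CD47 and Avi-biotinylated SIRPalpha domains in PBS pH 7.4 with 0.05% IGEPAL; 7-point compound titration. Sequential 30 min room-temperature steps; non-biotinylated SIRPalpha as control inhibitor.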

[14] = molecular target: Parathyroid hormone/parathyroid hormone-related peptide receptor (Homo sapiens) (UniProt Q03431); test: qHTS for PTHR1 Agonists: Optimization Screen against the NCGC LOPAC library (AID 1347079);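 note: GloSensor cAMP luminescence in HEK-293 GP2 cells expressing human PTHR1 with IBMX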
Sequence of Parathyroid hormone/parathyroid hormone-related peptide receptor (Homo sapiens) (Q03431 whole entry, looked up): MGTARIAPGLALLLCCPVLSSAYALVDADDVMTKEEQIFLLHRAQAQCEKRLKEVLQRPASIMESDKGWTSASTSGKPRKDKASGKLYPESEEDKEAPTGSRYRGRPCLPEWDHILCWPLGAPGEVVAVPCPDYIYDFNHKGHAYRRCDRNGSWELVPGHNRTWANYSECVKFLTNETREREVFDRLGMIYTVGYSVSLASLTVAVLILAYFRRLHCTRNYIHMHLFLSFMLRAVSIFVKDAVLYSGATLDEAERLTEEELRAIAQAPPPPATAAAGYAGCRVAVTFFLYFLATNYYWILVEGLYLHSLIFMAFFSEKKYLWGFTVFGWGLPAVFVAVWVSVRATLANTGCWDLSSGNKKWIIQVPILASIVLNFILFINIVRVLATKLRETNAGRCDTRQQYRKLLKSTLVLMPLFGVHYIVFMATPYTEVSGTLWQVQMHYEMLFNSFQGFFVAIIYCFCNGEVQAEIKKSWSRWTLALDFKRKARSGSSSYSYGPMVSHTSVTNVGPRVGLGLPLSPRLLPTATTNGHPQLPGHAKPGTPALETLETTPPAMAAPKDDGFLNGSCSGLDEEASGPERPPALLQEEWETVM
Procedure, shortened: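 Compounds were tested across a qHTS titration. PTHR1-expressing GP2 cells report cAMP rises via GloSensor luminescence after 1 hr compound exposure at 37C with IBMX present.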

[15] = Identifying Small Molecule Inhibitors of Pancreatic Cancer Stem Cells (SN12C, Spheroid) (AID 1259360); conditions: Potency: SN12C spheroid viability; note: potency is the fitted concentration of half-maximal effect
Procedure, shortened: (§1)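 Cytotoxicity read by CellTiter-Glo luminescence after 48 h compound exposure at 37C; percent activity scaled between DMSO-treated cells and cell-free wells. Spheroid formats used cells pre-formed 14 days in stem cell media on hydrogel.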

[16] = Identifying Small Molecule Inhibitors of Pancreatic Cancer Stem Cells (A2780, Spheroid) (AID 1259357); conditions: Potency: A2780 spheroid viability;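 note: compound exposure lasted 48 h before the ATP luminescence read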; note: potency is the fitted concentration of half-maximal effect
Procedure, shortened: as §1

[17] = Identifying Small Molecule Inhibitors of Pancreatic Cancer Stem Cells (A278, Adherent) (AID 1259361); note: nearly all actives have a fitted effect of over 35% in size
Procedure, shortened: (§2)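 Viability is scored by CellTiter-Glo luminescence 48 h after dosing, expressed as percent activity against vehicle and no-cell references. Spheroid formats rely on cells cultured 14 days in stem cell media beforehand.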

[18] = Identifying Small Molecule Inhibitors of Pancreatic Cancer Stem Cells (Panc1, Adherent) (AID 1259362); conditions: Potency: viability; note: potency is the fitted concentration of half-maximal effect
Procedure, shortened: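 Luminescent ATP readout (CellTiter-Glo) quantifies surviving cells after a 48 h drug incubation. Normalization uses DMSO wells as no inhibition and media-only wells as full inhibition; bortezomib served as positive control.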

[19] = Identifying Small Molecule Inhibitors of Pancreatic Cancer Stem Cells (Panc1, Spheroid) (AID 1259359);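 note: compound exposure lasted 48 h before reading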
Procedure, shortened: as §2

CN(C)CCc1ccc(O)cc1
inactive: Potency [1] | Potency [2] | Potency [3] | Potency [4] | Potency [5] | Potency [6] | Potency [7]

CC[N+](CC)(CC)CC
inactive: Potency [1] | Potency [2] | Potency [3] | Potency [4] | Potency [5] | Potency [6] | Potency [7]

CC(=O)Nc1cc([As](=O)(O)O)ccc1O
inactive: Potency [1] | Potency [2] | Potency [3] | Potency [4] | Potency [5] | Potency [6] | Potency [7]

COc1ccc2c(c1OC)CN1CCc3cc4c(cc3C1C2)OCO4 (centres undefined)
active: Potency [8] 9.2 µM
inactive: Potency [1] | Potency [2] | Potency [3] | Potency [4] | Potency [5] | Potency [6] | Potency [7]

c1ccc2c(c1)Nc1ccccc1S2
inactive: Potency [1] | Potency [2] | Potency [3] | Potency [4] | Potency [5] | Potency [6] | Potency [7]

C=C(C)[C@H]1Cc2c(ccc3c2O[C@@H]2COc4cc(OC)c(OC)cc4[C@@H]2C3=O)O1
inactive: Potency [3] | outcome [12] | outcome [13] | outcome [14]
active: Potency [2] 13 nM and 2.64 µM | Potency [9] 0.117 µM | Potency [10] 0.135 µM | Potency [11] 0.0826 µM | Potency [4] 1.09 µM | Potency [5] 2.17 µM and 708 nM | Potency [6] 3.85 µM

CCCCC/C=C\C/C=C\C/C=C\C/C=C\CCCC(=O)NC1CC1
inactive: Potency [15]

C=C1C[C@@H]2[C@H](CC[C@]3(C)C(=O)CC[C@@H]23)[C@@]2(C)C=CC(=O)C=C12
inactive: Potency [1] | Potency [3] | Potency [4] | Potency [5] | Potency [6] | Potency [7]

CNC(=O)N1N=C(c2ccc(N)cc2)c2cc3c(cc2CC1C)OCO3 (centres undefined)
inactive: Potency [16] | Potency [15] | Potency [3]
active: IC50 (viability decrease) [17] 7.43 µM

C[C@]12CCC(=O)C(O)=C1CC[C@@H]1[C@@H]2CC[C@]2(C)C(=O)CC[C@@H]12
inactive: Potency [16] | Potency [15] | Potency [18] | Potency [2] | Potency [10] | Potency [11] | Potency [3] | outcome [14] | Potency [4] | Potency [5] | Potency [6] | Potency [7]

O=C(O)C(=O)c1cn(Cc2ccccc2)c2ccc(-c3ccc(OC(F)(F)F)cc3)cc12
active: Potency [15] 18.7 µM
inactive: outcome [19] | Potency [8] | Potency [2] | Potency [4] | Potency [5] | Potency [6] | Potency [7]

Cc1cc(SCc2sc(-c3ccc(C(F)(F)F)c(F)c3)nc2C)ccc1OCC(=O)O
inactive: outcome [19] | IC50 (viability decrease) [17] | Potency [8] | Potency [2] | Potency [3] | Potency [4] | Potency [5] | Potency [6] | Potency [7]

COC[C@H]1OC(=O)c2coc3c2[C@@]1(C)C1=C(C3=O)C2CCC(=O)[C@@]2(C)C[C@H]1OC(C)=O (some centres undefined)
active: Potency [15] 18.7 µM | IC50 (viability decrease) [17] 23.5 µM | Potency [18] 0.296 µM
inactive: Potency [8] | Potency [2] | Potency [9] | Potency [10] | Potency [11] | Potency [3] | outcome [12] | outcome [13] | outcome [14] | Potency [4] | Potency [5] | Potency [7]

C[C@@H]1[C@@H](CC(C[C@H]2O[C@@H]3O[C@]4(C)CC[C@@H]5[C@H](C)CC[C@@H]([C@H]2C)[C@@]35OO4)C[S+](=O)([O-])c2ccc(COC(=O)N(C)C)cc2)O[C@@H]2O[C@]3(C)CC[C@H]4[C@H](C)CC[C@@H]1[C@@]24OO3 (some centres undefined)
active: Potency [16] 0.059 µM | IC50 (viability decrease) [17] 0.0418 µM | Potency [18] 0.0372 µM
inactive: Potency [6] | Potency [7]

COC1(CS(=O)c2ccccc2)CCN(CCc2c[nH]c3ccc(F)cc23)CC1 (centres undefined)
inactive: IC50 (viability decrease) [17] | Potency [18] | Potency [2] | Potency [3] | Potency [4] | Potency [5] | Potency [6] | Potency [7]

CC[C@@H](CO)NC(=O)[C@@H]1C=C2c3cccc4c3c(cn4C)C[C@H]2N(C)C1
inactive: Potency [9] | Potency [10] | Potency [11] | outcome [14] | Potency [4] | Potency [5] | Potency [6] | Potency [7]
active: Potency [2] 20.6 µM

C[C@@H]1[C@@H](C(=O)C[C@H]2O[C@@H]3O[C@]4(C)CC[C@@H]5[C@H](C)CC[C@@H]([C@H]2C)[C@@]35OO4)O[C@@H]2O[C@]3(C)CC[C@H]4[C@H](C)CC[C@@H]1[C@@]24OO3
active: Potency [6] 21.7 µM
inactive: Potency [3] | Potency [5]

Cc1sc2c(c1C)C(c1ccc(Cl)cc1)=N[C@@H](CC(=O)OC(C)(C)C)c1nnc(C)n1-2
active: Potency [18] 4.18 µM | Potency [2] 0.469 µM | Potency [5] 2.43 µM | Potency [6] 1.09 µM | Potency [7] 0.385 µM

CN1C(=S)CN=C(c2ccccc2)c2cc(Cl)ccc21
inactive: Potency [1] | Potency [3] | Potency [4] | Potency [5] | Potency [6] | Potency [7]

Cc1ccc(-c2nc3ccc(C)cn3c2CC(=O)N(C)C)cc1
inactive: Potency [1] | Potency [3] | Potency [4] | Potency [5] | Potency [6] | Potency [7]
